From the supplement of paper PMC12340641
± gives the standard deviation of the averaged measurements.

Columns and labels:
[1] = biological target: IKZF1 (dCK*-IKZF1 fusion in HEK293FT) (UniProt Q13422); test: inhibition of IKZF1 HTRF signal (DMSO = 0%, pomalidomide 10 uM = 100%); higher = lower IKZF1 protein level; settings: compound concentration: 5 uM, overnight (~20 h)
Summary of the method: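 HEK293FT cells stably expressing a dCK*-IKZF1 fusion (2000/well, 384-well) were treated overnight at 37 °C with 5 μM compound in single wells. They were then lysed 30 min at room temperature, and lysate was incubated overnight with a commercial HTRF total-IKZF1 antibody kit. The time-resolved FRET ratio (665/620 nm) was background-subtracted. Percent inhibition of IKZF1 signal was normalised per plate to vehicle (0%) and a reference degrader (100%).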

HEK293FT dCK*-only = test: relative growth in counter assay (no AraC = 100%, AraC + DMSO = 0%); higher = more growth rescue independent of IKZF1; settings: compound concentration: 5 uM; AraC concentration: 0.3 uM; overnight pretreatment + 4 days AraC
Summary of the method: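 In 384-well plates, 300 HEK293FT cells per well expressing an engineered kinase construct alone got 5 μM compound 2 h after seeding. After overnight at 37 °C, 0.3 μM nucleoside suicide substrate plus medium was applied for 4 days. Counting of Hoechst 33342-stained nuclei by imaging on day 5 was normalised per plate, with 100% for no-substrate wells and 0% for substrate plus vehicle.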

HEK293FT dCK*-IKZF1 = test: relative growth recovery (pomalidomide 10 uM = 100%, DMSO = 0%); higher = more growth rescue (IKZF1 fusion degradation); settings: compound concentration: 5 uM; AraC concentration: 0.3 uM; overnight pretreatment + 4 days AraC
Summary of the method: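 On day 5, whole-well imaging was used to count Hoechst 33342-stained nuclei of HEK293FT cells stably carrying a deoxycytidine kinase–IKZF1 fusion. These cells had received 5 μM compound 2 h after seeding, followed after overnight at 37 °C by a nucleoside suicide substrate at 0.3 μM plus medium for 4 days. Growth recovery was normalised on each plate against a reference degrader and vehicle, which defined 100% and 0%, and values are duplicate means from separate days.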

Sequence of IKZF1 (dCK*-IKZF1 fusion in HEK293FT) (Q13422 whole entry, looked up, the tested form may be a part): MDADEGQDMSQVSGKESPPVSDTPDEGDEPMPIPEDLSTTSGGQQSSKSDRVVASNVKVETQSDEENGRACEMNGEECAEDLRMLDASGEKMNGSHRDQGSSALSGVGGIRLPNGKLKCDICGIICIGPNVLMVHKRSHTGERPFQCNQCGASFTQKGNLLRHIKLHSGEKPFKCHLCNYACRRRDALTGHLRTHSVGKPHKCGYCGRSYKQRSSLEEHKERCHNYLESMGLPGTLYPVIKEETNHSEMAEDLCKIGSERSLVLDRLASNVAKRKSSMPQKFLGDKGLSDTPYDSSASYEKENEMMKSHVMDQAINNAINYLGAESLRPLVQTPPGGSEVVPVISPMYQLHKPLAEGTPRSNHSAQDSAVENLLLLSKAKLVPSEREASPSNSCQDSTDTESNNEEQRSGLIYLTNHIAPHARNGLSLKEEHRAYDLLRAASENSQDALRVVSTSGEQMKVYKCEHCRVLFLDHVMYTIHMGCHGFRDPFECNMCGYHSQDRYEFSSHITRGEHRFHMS

Compound	inhibition of IKZF1 HTRF signal [1] [%]	relative growth in counter assay (HEK293FT dCK*-only) [%]	relative growth recovery (HEK293FT dCK*-IKZF1) [%]
C=C(C)CN1CC[C@]23c4c5ccc(O)c4O[C@H]2c2[nH]c4ccccc4c2C[C@@]3(O)C1C5	-30.3	-7.54	-3.3
O=[N+]([O-])c1cc(O)c(O)c([N+](=O)[O-])c1	-33.8	2.01	0.23
COc1cc([C@@H]2c3cc4c(cc3[C@H](O)[C@H]3COC(=O)C23)OCO4)cc(OC)c1OC (stereo partly drawn) [Podofilox]	49.2	-34	-12.1
CCO[C@H]1O[C@@H]2O[C@@]3(C)CC[C@H]4[C@H](C)CC[C@@H]([C@H]1C)[C@@]24OO3 [Artemotil]	21.4	-27.3	-5.64
N=C(Nc1ccccc1)Nc1ccccc1 [diphenylguanidine]	-55.9	-6.47	-1.17
O=c1[nH]c2ccccc2n1C1CCN(CCCC(c2ccc(F)cc2)c2ccc(F)cc2)CC1 [Pimozide]	-27.8	-9.38	-1.04
c1ccc2c(c1)Nc1ccccc1S2	-13.2	-0.21	0.68
CC[C@H]1C2CC3[C@@H]4N(C)c5ccccc5[C@]45C[C@@H](C2C5O)N3[C@@H]1O (stereo partly drawn)	-0.05	5.04	1.42
Cc1cc(C(C#N)c2ccc(Cl)cc2)c(Cl)cc1NC(=O)c1cc(I)cc(I)c1O (stereo not drawn)	-5.04	-3.81	-0.555
CC[C@@H](C(N)=O)N1CCCC1=O	17.7	2.24	0.38
CCOc1ccccc1-n1c(C(C)N2CCN(C(=O)COc3ccc(Cl)cc3)CC2)nc2ccccc2c1=O (stereo not drawn) [Erastin]	-51.3	-4.63	-1.44
C(=C\c1ccccc1)/CN1CCN(CCOC(c2ccccc2)c2ccccc2)CC1	-32.9	-4.14	0.86
c1ccc(CCCN2CCN(CCOC(c3ccccc3)c3ccccc3)CC2)cc1	-28.8	-4.09	3.4
Cc1cc(O)c2c(=O)c3c(O)cc(O)c4c5c(O)cc(O)c6c(=O)c7c(O)cc(C)c8c1c2c(c34)c(c78)c65 [Hypericin]	13.4	-9.3	-3.8
CCC(C)[C@H]1O[C@]2(C=C[C@@H]1C)C[C@@H]1C[C@@H](C/C=C(\C)[C@@H](OC3C[C@H](OC)C(O[C@H]4C[C@H](OC)[C@@H](O)[C@H](C)O4)[C@H](C)O3)[C@@H](C)/C=C/C=C3\CO[C@@H]4[C@H](O)C(C)=C[C@@H](C(=O)O1)[C@]34O)O2 (stereo partly drawn) [ABAMECTIN (avermectin B1a shown)]	-61.7	-8.1	-3.08
O=c1[nH]c2ccccc2n1CCCN1CCC(n2c(=O)[nH]c3cc(Cl)ccc32)CC1	4.83	-4.05	2.7
CCCCC1(C2CCCC2)Cc2cc(OCCCC(=O)O)c(Cl)c(Cl)c2C1=O (stereo not drawn)	-38.8	2.86	0.8
CO[C@@]12C(=COC(N)=O)c3c(O)c(N)c(C)c(O)c3N1C[C@@H]1N[C@@H]12 [Mitomycin C]	15.8	-25.9	-6.43
O=C(N/N=C/c1ccc([N+](=O)[O-])o1)c1cc([N+](=O)[O-])cc([N+](=O)[O-])c1O	2.89	-3.38	-2.9

Compound	inhibition of IKZF1 HTRF signal [1] [%]	relative growth in counter assay (HEK293FT dCK*-only) [%]	relative growth recovery (HEK293FT dCK*-IKZF1) [%]
Oc1cc(Cl)ccc1Oc1ccc(Cl)cc1Cl	-23.1	-4.14	-0.94
O=c1n(Cl)c(=O)n(Cl)c(=O)n1Cl	-9.26	-2.72	-1.44
O=[N+]([O-])/C=C/c1ccc2c(c1)OCO2	-44.2	-33.6	-13.1
CC[C@@]1(O)C(=O)OCc2c1cc1n(c2=O)Cc2cc3ccccc3nc2-1 [camptothecin]	-10.9	-34.5	-12.9
C[C@]12CCC3C(CC[C@]4(O)C[C@@H](O)CC[C@]34C=O)[C@@]1(O)CCC2C1=CC(=O)OC1 (stereo partly drawn) [Strophantidin]	74.7	-32.9	-11.4
CC(Cc1ccccc1)NCCC(c1ccccc1)c1ccccc1 (stereo not drawn) [prenylamine]	-23.8	9.26	-0.73
Fc1ccc(C(OCCN2CCN(CCCc3ccccc3)CC2)c2ccc(F)cc2)cc1 [vanoxerine]	-25.6	-32.4	-10.5
O=c1c2ccccc2[se]n1-c1ccccc1	-37.8	-8.59	-0.075
C[C@@H]1C[C@@H]([C@H](O)CC2CC(=O)NC(=O)C2)C(=O)[C@@H](C)C1	79.8	-33.1	-12
N#Cc1nn(-c2c(Cl)cc(C(F)(F)F)cc2Cl)c(N)c1S(=O)C(F)(F)F (stereo not drawn)	-50.9	7.45	-1.52
c1ccc2c(c1)Sc1ccccc1N2CC1CN2CCC1CC2 (stereo not drawn) [levomequitazine]	10.6	-5.25	0.35
CC(C)[C@]12O[C@H]1[C@@H]1O[C@]13[C@]1(O[C@H]1C[C@H]1C4=C(CC[C@@]13C)C(=O)OC4)[C@@H]2O [Triptolide]	29.6	-34	-12.8
Clc1ccc(N2CCN(Cc3c[nH]c4ncccc34)CC2)cc1	-41.5	6.88	2.15
CC[C@@H](C(=O)O)C1CC[C@H](C)C([C@@H](C)[C@H](O)[C@H](C)C(=O)[C@H](CC)C2O[C@]3(C=C[C@@H](O)[C@]4(CC[C@@](C)(C5CC[C@](O)(CC)[C@H](C)O5)O4)O3)[C@H](C)C[C@@H]2C)O1 (stereo partly drawn) [Salinomycin (Procoxacin)]	-5.47	-10.3	-1.1
O=[N+]([O-])c1ccc(Cl)c([N+](=O)[O-])c1 [2,4-dinitrochlorobenzene]	7.2	-34.1	-12.8
CC[C@H]1CN2CCc3cc(OC)c(OC)cc3C2C[C@@H]1CC1NCCc2cc(OC)c(OC)cc21 (stereo partly drawn)	38.3	-34.9	-12.4
CCCCCCCCCCCCCCCC[n+]1ccccc1	-19.4	-34.4	-13
CCCCCCCCCCC(=O)O[C@H]1CC[C@H]2[C@@H]3CCC4=CC(=O)CC[C@]4(C)[C@H]3CC[C@]12C [Testosterone (undecanoate)]	-31.5	4.31	-0.23
C[C@H]1O[C@@H](O[C@H]2[C@@H](O)C[C@H](O[C@H]3[C@@H](O)C[C@H](O[C@H]4CC[C@@]5(C)[C@H](CC[C@@H]6[C@@H]5C[C@@H](O)[C@]5(C)C(c7coc(O)c7)CC[C@]65O)C4)O[C@@H]3C)O[C@@H]2C)C[C@H](O)[C@@H]1O (stereo partly drawn) [Digoxin]	84.1	-34.1	-12.6

Compound	inhibition of IKZF1 HTRF signal [1] [%]	relative growth in counter assay (HEK293FT dCK*-only) [%]	relative growth recovery (HEK293FT dCK*-IKZF1) [%]
COc1cc2c(c(OC)c1OC)-c1ccc(OC)c(=O)cc1[C@@H](NC(C)=O)CC2	-16.1	-34.4	-11.6
COc1ccc(C[C@H]2NC[C@H](O)[C@H]2OC(C)=O)cc1 [anisomycin]	63.3	-34.7	-12.5
c1ccc2c(c1)sc1ccccc12	-33.1	-4.73	1.72
CC(C)C[C@H](NC(=O)[C@@H](O)[C@H](N)Cc1ccccc1)C(=O)NCCOCCOCCOCC(=O)O[C@H]1CC[C@H]2[C@@H]3CC[C@H]4CC(=O)CC[C@]4(C)[C@H]3CC[C@]12C.O=C(O)C(F)(F)F [PROTAC AR Degrader-4 (TFA)]	16.9	12.3	8.26
CC[C@@]1(C2O[C@@H](C3O[C@@](O)(CO)[C@H](C)C[C@@H]3C)C[C@@H]2C)CC[C@H]([C@]2(C)CC[C@]3(C[C@H](O)[C@@H](C)[C@@H]([C@@H](C)[C@@H](OC)[C@H](C)C(=O)O)O3)O2)O1 (stereo partly drawn)	9.03	-4.55	-0.68
CCCCCCC[n+]1ccc(-c2cc[n+](CCCCCCC)cc2)cc1	-27.9	-12.3	-3.88
C=C1[C@@H](C)[C@H]2[C@H](Cc3ccccc3)NC(=O)[C@]23OC(=O)/C=C/[C@H](O)CCC[C@@H](C)C/C=C/[C@H]3[C@@H]1O [Cytochalasin B]	32.2	-30.2	-8.39
C[C@@]12C(=O)OC(=O)[C@]1(C)[C@H]1CC[C@@H]2O1 [cantharidin]	15.8	3.7	-4.16
COc1cc2c(c(OC)c1OC)-c1ccc(OC)c(=O)cc1[C@@H](NC(C)=O)CC2 [Colchicine]	17.9 ± 34	-33.57 ± 0.13	-12.2 ± 0.36
OC1=[C@]([C@]2=C(O)C(C(C=O)=C(O)C(O)=C3C(C)C)=C3C=C2C)C(C)=CC4=C1C(C=O)=C(O)C(O)=C4C(C)C [gossypol]	-16.2	-34.8	-11.7
O=C1c2ccccc2C(=O)c2ccccc21 [anthraquinone]	-34.9	0.57	-0.655
C[C@]12CC[C@H](O)C[C@H]1CC[C@@H]1[C@@H]2CC[C@]2(C)[C@@H](C3=CC(=O)OC3)CC[C@]12O [digitoxigenin]	40.7	-34.6	-12.2
COc1ccc2c(c1)/C(=C/c1cnc[nH]1)C(=O)N2	-35.9	-21.6	-7.43
COC[C@H]1OC(=O)c2coc3c2[C@@]1(C)C1=C(C3=O)[C@@H]2CCC(=O)[C@@]2(C)C[C@H]1OC(C)=O [Wortmannin]	1.66	0.96	1.92
CO[C@H]1C[C@H](O[C@H]2CC[C@@]3(C)[C@H](CC[C@@H]4[C@@H]3CC[C@]3(C)[C@@H](C5=CC(=O)OC5)[C@@H](OC(C)=O)C[C@]43O)C2)O[C@@H](C)[C@@H]1O [Oleandrin]	45.9	-35	-12.7
CO[C@H]1[C@H](O)[C@H](O[C@H]2CC[C@@]3(C=O)[C@H](CC[C@@H]4[C@@H]3CC[C@]3(C)[C@@H](C5=CC(=O)OC5)CC[C@]43O)C2)O[C@@H](C)[C@@H]1O [Peruvoside]	94.1	-34.2	-12.7
COC(=O)[C@@]12OC[C@]34[C@H]([C@@H](O)[C@@H]1O)[C@@]1(C)CC(=O)C(O)=C(C)[C@@H]1C[C@H]3OC(=O)[C@H](OC(=O)/C=C(\C)C(C)C)[C@@H]24 [Bruceantin]	43.7	-34.9	-12.3
Fc1ccc(C(OCCN2CCN(C/C=C/c3ccccc3)CC2)c2ccc(F)cc2)cc1	-25.2	4.29	8.18
